HepG2 tox: counter-screen for TGF-b inhibitors: cytotoxicity in HepG2 cells; HepG2 CAGA-GFP viability, ATP luminescence, 18 h; Potency, µM (titrated, usually from 46.1 µM), inactives show at the highest dose activity change, negative = cytotoxicity, actives largely listed as cytotoxic; 410,000 tested, 0.76% active; note: potency is the fitted concentration of half-maximal effect
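CellTiter-Glo luminescence gave cytotoxicity after 18 hours at 37 degrees C. The cells were HepG2 CAGA-GFP in 1% FBS DMEM, stimulated with 500 pg/mL TGF-beta after compound addition. %Activity was normalised to no-cell wells (complete cell-killing) and DMSO (no toxicity), and curves were fitted and classified.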
DT40 TDP1 no CPT: qHTS for Inhibitors of human tyrosyl-DNA phosphodiesterase 1 (TDP1): qHTS in cells in absence of CPT | DT40 Tdp1-/- hTDP1 cells, no CPT, ATP luminescence, 48 h | Potency, µM (titrated, usually from 46.2 µM), inactives show at the top dose activity change, negative = growth inhibition, most hits filed as inhibitors | 420,000 tested, 15% active; note: potency is the fitted concentration of half-maximal effect; % is set by controls: 0 for no effect and ±100 for the full control effect; nearly all actives have a fitted effect of over 55% in size
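Stably hTDP1-transfected Tdp1-null chicken DT40 cells were treated with library compounds minus camptothecin and grown for at least 48 hr at 37 °C, after which cellular ATP was quantified by luminescence.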
IL1B secr inh: inflammasome signaling inhibition, IL-1 beta readout; THP-1 LPS/ATP IL-1B secretion, AlphaLISA, 16 h; stronger effect = lower value; activity change, % at 57.5 µM; 360,000 tested, 4.7% active; AID 743279; in the data active = activity change below about -50%; inconclusive = mostly about -30% to -49%; note: % is set by controls: 0 for no effect and ±100 for the full control effect
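Secreted IL-1B measured by AlphaLISA bead assay after 16 h compound exposure of THP-1 cells; compounds (final up to 57.5 uM) added 1 h before LPS (250 ng/mL) and ATP (1.25 mM) stimulation; lower signal means less secretion.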
TDP1 block: TDP1 (human) enzyme inhibition; Q9NUW8; recombinant TDP1, AlphaScreen DNA substrate cleavage; Potency, µM (series often up to 130 µM), for the others: top-dose activity change, negative = inhibition, hits mostly inhibitors; 350,000 tested, 0.28% active; AID 485290; note: potency is the fitted concentration of half-maximal effect; % is set by controls: 0 for no effect and ±100 for the full control effect; nearly all actives have a fitted effect of over 40% in size
Target sequence (Q9NUW8 whole entry, looked up): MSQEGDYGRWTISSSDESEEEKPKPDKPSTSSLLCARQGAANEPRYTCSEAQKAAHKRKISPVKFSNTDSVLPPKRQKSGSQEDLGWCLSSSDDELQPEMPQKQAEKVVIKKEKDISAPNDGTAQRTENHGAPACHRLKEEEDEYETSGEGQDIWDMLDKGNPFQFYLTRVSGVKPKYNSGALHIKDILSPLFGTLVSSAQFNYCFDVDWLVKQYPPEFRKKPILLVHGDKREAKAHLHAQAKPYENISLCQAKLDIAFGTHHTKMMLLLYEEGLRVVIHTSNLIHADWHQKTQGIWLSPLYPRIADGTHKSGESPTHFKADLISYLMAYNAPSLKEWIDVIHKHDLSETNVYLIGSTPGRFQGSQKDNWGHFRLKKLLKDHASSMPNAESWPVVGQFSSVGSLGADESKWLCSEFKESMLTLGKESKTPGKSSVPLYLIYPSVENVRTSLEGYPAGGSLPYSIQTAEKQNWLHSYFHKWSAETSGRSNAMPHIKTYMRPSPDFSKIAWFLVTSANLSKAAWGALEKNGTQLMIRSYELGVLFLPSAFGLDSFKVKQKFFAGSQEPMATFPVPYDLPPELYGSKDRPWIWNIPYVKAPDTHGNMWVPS
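Tdp1 1 nM final; 15 min RT w/ cpd; substrate 15 nM, 5 min; beads 10 ug/ml, 10 min; AlphaScreen read. Neg ctrl: no enzyme.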
TDP1 cell CPT: DT40-hTDP1 cell growth loss with CPT; chicken DT40 Tdp1-/-;hTDP1 cells + 20 nM CPT, ATP luminescence, 48 h; Potency, µM (doses to about 46.2 µM), without a hit: top-dose activity change, negative = growth inhibition, actives largely listed as inhibitors; 420,000 tested, 12% active; note: potency is the fitted concentration of half-maximal effect; % is set by controls: 0 for no effect and ±100 for the full control effect; nearly all actives have a fitted effect of over 55% in size
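Chicken DT40 Tdp1-/- cells complemented with human TDP1, 400 cells/well, exposed to compounds plus 20 nM camptothecin for at least 48 h at 37 C; viability read as ATP content by CellTiter-Glo luminescence.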
TGFb SMAD3 inh: inhibitors of TGF-b signaling | 410,000 tested, 1.2% active | AID 588855 | Potency, µM (highest dose often 46.1 µM), without a hit: at the highest dose activity, negative = inhibition, hits mostly inhibitors | HepG2 CAGA-GFP TGF-b/SMAD3 reporter, GFP fluorescence, 18 h; TGF-beta stimulated, 500 pg/mL final; note: potency is the fitted concentration of half-maximal effect; % is set by controls: 0 for no effect and ±100 for the full control effect; nearly all actives have a fitted effect of over 65% in size
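Per well, imaged GFP fluorescence of HEPG2 CAGA-GFP cells gives the signal; cells get compound, then TGF-beta (500 pg/mL final), 18 h at 37 degrees C; %Activity versus -TGF-beta and +DMSO controls.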
* hit, by the source's call; ? = inconclusive; . = no result given; ! = a repeat was not active; [ ] = another dose, or the depositor's remark. Rows were chosen to be rich in hits. Some 19% of all compounds tested hit in one or more screens of this group. Unless noted, calls come from the whole dose curve; as a rule, active = well fitted curve in the direction sought with a large enough effect; inconclusive = small, poorly fitted or top-dose-only effect, or another doubt; inactive = no such curve, though single readings can be large; an effect the other way counts as inactive or inconclusive.

SMILES	HepG2 tox	DT40 TDP1 no CPT	IL1B secr inh	TDP1 block	TDP1 cell CPT	TGFb SMAD3 inh
Cc1ccccc1C(=O)Nc1cccc(-c2ccc(N3CCOCC3)nn2)c1	-13.9%	?	-11.7	.	?	0.0%
Cc1ccc2c(=O)c3ccccc3n(CCCN)c2c1C	.	.	.	17.4%	.	.
COCCNC(=O)C1CCCN(C(=O)c2ccc(OC)c(F)c2)CC1 (centres undefined)	6.2%	6.0%	4.0	.	0.5%	-0.1%
O=C(CSc1nc(O)c(Cc2ccccc2)c(=O)[nH]1)c1ccccc1	3.1%	2.06µM*	2.5	4.1%	?	-1.8%
COc1ccc(C2CC(O)(c3ccccc3)Oc3cc(C)c(Cl)c(C)c32)cc1 (centres undefined)	-39.2%	.	.	7.4%	.	?
CN(C)c1c(Cl)cc(/C=C/c2ccnc3ccccc23)cc1Br	-26.4%	3.55µM*	.	.	4.47µM*	?
CCOC(=O)N1CCN(C(=O)c2ccc3c(Cl)c4c(nc3c2)CCCC4)CC1	3.4%	?	-50.8*	1.7%	?	?
Cn1cc(S(=O)(=O)N2CCCCC2)cc1C(=O)N1CCN(c2ccccc2F)CC1	-17.5%	?	.	7.7%	-23.3%	4.3%
CCCOc1cccc(C(=O)Nc2ccc3c(c2)OCCO3)c1	-37.1%	23.1µM*	-3.8	5.4%	-71.1%	-18.5%
COc1cccc(NC(=O)Nc2nnc(Cc3ccccc3)s2)c1	-21.9%	?	30.9	-0.7%	?	-18.6%
Cc1ccc(NC(=O)CSc2nnc(COc3ccccc3F)n2N)cc1S(=O)(=O)N1CCOCC1	7.6%	?	0.0	.	?	-6.8%
CCOC(=O)C(=CNc1nc(-c2ccccc2)c(C(=O)Nc2ccc(-c3ccccc3)cc2)s1)C(=O)OCC	0.4%	?	56.9	1.7%	16.4µM*	7.8%
CCN(CC)Cc1oc(CO)cc(=O)c1O	-193.1%	-16.4%	-6.7	50.1µM*	0.6%	-14.8%
CC(C)(C)C(=O)Nc1ccc(C(=O)N/N=C/c2ccccc2OC(=O)c2ccccc2)cc1	-14.4%	7.31µM*	96.3	2.0%	6.51µM*	-14.6%
CCc1ccc(OCc2cc(=O)n3c4c(sc3n2)CCCC4)cc1	-2.7%	?	.	1.3%	-26.7%	0.2%
CCN(CC)c1ccc(CN2CCC(C(=O)NCc3ccc(C)cc3)CC2)cc1	-46.3%	14.6µM*	-1.8	-2.8%	14.6µM*	-19.3%
COc1ccccc1NC(=O)CSc1oc(-c2ccco2)nc1S(=O)(=O)c1ccc(C)cc1	-24.3%	?	.	-5.9%	23.1µM*	-4.7%
Cc1cc(C)n(-c2nc(C)nc(NCc3ccccc3)n2)n1	-14.2%	18.4µM*	15.1	2.3%	25.9µM*	-30.7%
Cc1cccc(C(=O)N2CCc3cc(CNC(=O)COc4ccc(Cl)cc4)ccc32)c1	11.6%	-20.3%	.	5.4%	-28.4%	-3.4%
CN(Cc1ccon1)C(=O)c1cnn(-c2nccc(-c3ccc4c(c3)OCO4)n2)c1C1CC1	.	-14.9%	.	.	1.2%[9.04 µM]	.
NC(=O)SCC(=O)Nc1cccc(Cl)c1	-81.0%	?	-61.9*	-2.3%	?	0.0%
Cc1ccc(CNC(=O)CSc2nc3n[nH]c(C)c3c(=N)n2-c2cccc(C)c2)cc1	-37.4%	9.2µM*	7.4	4.7%	13µM*	?
CC(=O)N1c2ccc(S(=O)(=O)N3CCC(C(=O)N4CC(C)CC(C)C4)CC3)cc2CC1C (centres undefined)	2.8%	?	-13.7	1.9%	20.6µM*	-0.6%
CCOC(=O)[C@]12CCCC=C1N(Cc1ccc(Cl)cc1Cl)C(=O)[C@H](CC(=O)NCCCN1CCCC1=O)C2	.	?	-17.0	.	?	.
CN=C(c1ccc(C)cc1)n1c(=S)nc(-c2ccc(C)cc2)n(C)c1=S	1.4%	18.4µM*	22.7	-7.4%	?	18.4%
SMILES	HepG2 tox	DT40 TDP1 no CPT	IL1B secr inh	TDP1 block	TDP1 cell CPT	TGFb SMAD3 inh
CC(C)c1ccc(NC(=O)c2cnc3sc(N4CCCC4)nn3c2=O)cc1	9.6%	2.06µM*	.	5.8%	2.91µM*	-13.5%
O=C(Nc1ccc2c(c1)OCCO2)c1cccc(Br)c1	-17.5%	-23.0%	-54.0*	2.6%	6.7%	-3.8%
O=C(NC(=S)NCc1ccccc1)C1CCCCC1	-28.3%	20.6µM*	30.6	3.9%	18.4µM*	0.0%
Cc1ccc(OCCC(=O)N(Cc2ccccc2)c2c(N)n(Cc3ccccc3)c(=O)[nH]c2=O)cc1	-26.1%	20.6µM*	-7.9	1.1%	?	-16.6%
COC(=O)c1ccc(COc2ccccc2/C=N/NS(=O)(=O)c2ccc(C)cc2)cc1	-11.4%	?	57.3	0.0%	18.4µM*	-1.9%
CCc1cccc(C)c1NC(=O)C1CC=CCC1C(=O)O (centres undefined)	-13.6%	20.6µM*	-0.4	?	?	-1.5%
Cc1cc2cc(CN(Cc3cccs3)C(=S)NCC3CCCO3)c(=O)[nH]c2cc1C (centres undefined)	-4.2%	?	-65.9*	10.5%	?	?
COc1ccc(S(N)(=O)=O)cc1C(=O)NNC(=O)CN(C)S(=O)(=O)c1ccc(Cl)cc1	3.9%	-5.4%	5.4	0.2%	-2.4%	-3.5%
C/C(=N\NC(=O)c1cc(Cl)ccc1O)c1ccc(Br)s1	-6.4%	?	17.8	2.3%	?	-5.1%
CCOc1ccc(NC(=S)Nc2ccc3nsnc3c2)cc1	-22.3%	8.2µM*	3.0	-2.7%	5.8µM*	0.0%
Oc1ccccc1C=Nc1ccccc1-c1nc2ccccc2[nH]1	-40.9%	16.4µM*	-3.1	2.8%	?	-24.5%
CCCc1nc2oc3c(NCCN(C)C)ncnc3c2c2c1CCCC2	-85.2%	16.4µM*	0.0	2.1%	18.4µM*	?
CNC(=O)C1CCN(Cc2cc3ccccc3n2Cc2cccc(C)c2)CC1	-24.1%	16.4µM*	.	6.4%	18.4µM*	-28.7%
Cc1c(C(=O)NCc2ccc3c(c2)OCCO3)sc(=O)n1Cc1ccc2c(c1)OCO2	-10.1%	?	-8.3	.	?	7.8%
CCN1CCN(CCCNC(=O)Cn2nc(C)n3c(cc4cc(C)ccc43)c2=O)CC1	-0.2%	-23.3%	.	-1.0%	-12.2%	0.0%
Cc1cc(/C=C/c2ccnc3ccccc23)ccc1N(C)C	-44.2%	5.62µM*	.	.	5.62µM*	-27.0%

Assay outcomes from PubChem BioAssay.
